# According to publication PMC4336329 (PLoS ONE, 2015):
# About 2,200 (0.71%) of roughly 310,000 compounds showed an effect of 50% or more. The effect is printed as a negative number. The full list was thinned out, with strong results kept by preference.
# Biological target: human ether-à-go-go-related gene (hERG) potassium channel (human, UniProt Q12809)
# Assay: primary screen, population patch clamp on CHO cells stably expressing hERG; higher = less effect of the substance
# Chain of human ether-à-go-go-related gene (hERG) potassium channel (Q12809 whole entry, looked up): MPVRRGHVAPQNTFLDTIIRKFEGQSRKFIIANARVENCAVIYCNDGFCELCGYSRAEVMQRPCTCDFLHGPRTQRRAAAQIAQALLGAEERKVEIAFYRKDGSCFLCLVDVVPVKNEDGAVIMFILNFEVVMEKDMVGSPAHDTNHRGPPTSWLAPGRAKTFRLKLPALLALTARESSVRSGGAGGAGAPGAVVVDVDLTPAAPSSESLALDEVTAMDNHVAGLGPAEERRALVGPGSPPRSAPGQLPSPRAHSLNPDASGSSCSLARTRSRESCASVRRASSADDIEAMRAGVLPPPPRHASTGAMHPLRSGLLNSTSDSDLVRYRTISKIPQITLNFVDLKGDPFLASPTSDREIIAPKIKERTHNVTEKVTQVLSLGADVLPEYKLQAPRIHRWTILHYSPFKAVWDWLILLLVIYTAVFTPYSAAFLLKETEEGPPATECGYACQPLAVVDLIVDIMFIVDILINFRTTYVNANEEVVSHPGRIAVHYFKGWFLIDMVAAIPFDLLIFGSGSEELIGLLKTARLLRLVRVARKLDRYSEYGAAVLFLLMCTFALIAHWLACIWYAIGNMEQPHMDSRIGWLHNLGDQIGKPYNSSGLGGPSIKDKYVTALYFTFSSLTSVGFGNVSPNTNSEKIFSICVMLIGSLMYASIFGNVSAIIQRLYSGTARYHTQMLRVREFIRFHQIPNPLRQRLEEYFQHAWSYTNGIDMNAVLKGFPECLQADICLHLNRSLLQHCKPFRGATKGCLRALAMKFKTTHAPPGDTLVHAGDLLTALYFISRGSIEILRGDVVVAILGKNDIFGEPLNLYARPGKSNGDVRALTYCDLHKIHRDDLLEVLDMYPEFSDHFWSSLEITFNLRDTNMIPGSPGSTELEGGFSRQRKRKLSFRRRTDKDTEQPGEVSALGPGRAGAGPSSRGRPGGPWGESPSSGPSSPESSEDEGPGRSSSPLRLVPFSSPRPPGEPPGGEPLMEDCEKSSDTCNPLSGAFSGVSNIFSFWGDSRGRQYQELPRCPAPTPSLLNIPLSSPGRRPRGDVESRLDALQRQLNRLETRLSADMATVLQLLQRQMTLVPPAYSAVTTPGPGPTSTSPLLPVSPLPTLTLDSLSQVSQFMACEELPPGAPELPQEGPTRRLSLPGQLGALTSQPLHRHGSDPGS
row,SMILES,"hERG current change (%, negative = inhibition) at 1uM [%]"
1,Cc1cccnc1CN1CCN(Cc2nc(Cc3cccc(F)c3)no2)CC1,6.2
2,O=C(NCc1ccco1)C1CCCN(S(=O)(=O)c2cc(Cl)ccc2Cl)C1 (stereo not drawn),2.52
3,O=C(Nc1ccc2c(c1)C(=O)OC2)c1ccc(Cl)cc1Cl,3.09
4,CSc1ccc(/C=N/NC(=O)CN2CCN(Cc3ccc(C)cc3)CC2)cc1,2.67
5,CCOC(=O)CC1Sc2ccccc2NC1=O (stereo not drawn),-7.75
6,C=CCc1ccc(OCC(O)CN2CCN(c3ccccc3)CC2)c(OC)c1.Cl (stereo not drawn),-33.7
7,Cc1oc(-c2ccc(Cl)cc2)nc1CN1CCC(C(=O)N2CCc3ccccc3C2)CC1,-56.7
8,COc1cc(OC)cc(C(=O)Oc2ccc(/C=N/Nc3nc4ccccc4s3)cc2OC)c1,0.482
9,CN1/C(=C/C=N/n2cnnc2)C(C)(C)c2ccccc21,7.04
10,Cc1ncc(CSc2ccc(Cl)cc2)c(CO)c1O,12.9
11,COC(=O)c1ccc(N2CCOCC2)c(NC(=O)c2cccs2)c1,0.514
12,COc1ccc(NC(=O)CSc2nnc(Cc3ccc(C)cc3)c(=O)n2N)cc1OC,4
13,CCCCN(CC)CCCNC(=O)c1cn(C)c2ccc(S(=O)(=O)N(C)C3CCCCC3)cc2c1=O,-66.6
14,COc1cccc(NC(=O)CN2CCN(CC(=O)Nc3ccc(F)cc3)CC2)c1,-90.6
15,CCOC(=O)c1sc(=S)n(-c2ccccc2)c1N(C(C)=O)C(C)=O,15.5
16,Cc1cccc(C(=O)NCC(=O)NC2CCC(C)CC2)c1 (stereo not drawn),1.64
17,COc1cccc(NC(=O)C2c3cc(OC)c(OC)cc3C(=O)N(C)C2c2cccnc2)c1 (stereo not drawn),1.83
18,OCC1(Cc2ccc(Cl)cc2)CCN(Cc2ccccc2F)CC1,-18.4
19,Cl.OCCNc1nc(N2CCCCC2)nc2ccccc12,-18.4
20,Cc1ccc2cc(CN(CCN3CCCC3)C(=O)Nc3ccc(F)cc3)c(=O)[nH]c2c1C,-8.93
21,CCOc1ccc2[nH]c(=O)c(CN(CCN3CCOCC3)Cc3nnnn3C(C)(C)CC)cc2c1,12.1

row,SMILES,"hERG current change (%, negative = inhibition) at 1uM [%]"
1,O=C(N1CCC(n2nc(-c3ccccc3)oc2=O)CC1)C1(c2ccc(Cl)cc2)CC1,7.63
2,CCOc1ccc(NC(=S)N(CCc2c(C)[nH]c3ccccc23)Cc2cccnc2)cc1,-4.48
3,CCOC(=O)c1c(NC(=S)Nc2ccc(Cl)cc2)sc2c1CCN(C)C2,-57.4
4,Cc1ccc(-n2nnnc2SCC(=O)Nc2ccccc2-c2ccccc2)cc1C,2.73
5,Cc1cccn2c(=O)c3cc(C(=O)NCc4cccnc4)c(=N)n(C(C)C)c3nc12,-67.3
6,CCn1cc(CN2CCC(C(=O)Nc3cccc(-c4cccc(F)c4)c3)CC2)cn1,-29.2
7,CC(=O)c1ccc(NC(=O)C(C)N(C)CC(=O)Nc2ccccc2Cl)cc1 (stereo not drawn),14.4
8,Cc1cc(Cl)ccc1OCC(O)CNCCc1ccc(S(N)(=O)=O)cc1 (stereo not drawn),-58.2
9,CC(C)(C)c1ccc(-n2ncc3c2CCCC3NC(=O)c2csnn2)cc1 (stereo not drawn),9.11
10,O=C(NCc1ccccc1)c1ccc(NC(=O)c2ccco2)cc1,5.4
11,COc1ccc(NC(=O)CN2CCCCC2)cc1.O=C(O)C(=O)O,10.6
12,CCOC(=O)N1CCC(N2CCCC(C(=O)c3ccccc3OC)C2)CC1 (stereo not drawn),-59.3
13,C=CCn1c(SCC(=O)N2CCN(C(=O)c3ccco3)CC2)nc2sc(CC)cc2c1=O,-85.6
14,O=C(CN1CCCCC1)Nc1ccccc1Cl,13.9
15,CCCCCCCCCCOC(=O)Cn1c(COc2ccc(Cl)cc2)[n+](C)c2ccccc21.[Cl-],-79.1
16,CCN(CC)CCOc1nnc(-c2ccc(OC)cc2)c2ccccc12,-25.1
17,O=C(/C=C/c1cccc(F)c1)N1CCN(c2ncccn2)CC1,12.4
18,CCN(CC)CCN1C(=O)Cn2c(C)c(C)c3cccc1c32.Cl,-12.2
19,CCC(=O)Nc1ccc(NC(=S)NC(=O)/C=C/c2ccco2)cc1,6
20,CCOC(=O)c1cnc(SC2CC(=O)N(c3cccc(OC)c3)C2=O)nc1N (stereo not drawn),11.3
21,CC(C)Cc1ccc(C(C)C(N)=Nc2ccc(O)cc2)cc1.Cl (stereo not drawn),-71.8
